# In paper PMC12670160, “A drug-repurposing screen of FDA- and EMA-approved drugs identifies two NF-κB inhibitors active against eumycetoma” (Journal of Antimicrobial Chemotherapy, 2025):
# Structures can show the parent of a compound that is named as a salt. Where two headings read alike, the source gives them in different places. The campaign covered roughly 5,300 compounds. About 130 (2.5%) showed an effect of 50% or more. This excerpt belongs to a sample that is enriched for strong results.
# Test system: M. mycetomatis strain mm55
# Settings: primary screen, metabolic activity vs growth control, 96 h, 2 µM, inhibitor
Structure (SMILES),% viability,% viability (Madurella mycetomatis metabolic activity at 2µM (%))
"CC/C(=C(\c1ccccc1)c1ccc(OCCN(C)C)cc1)c1ccccc1 [ONC0000595, tamoxifen citrate]",106.5%,
"CC(=O)N[C@@H](CSSC[C@H](NC(C)=O)C(=O)O)C(=O)O [ONC0002807, nnü¾Œ“ ¼ü¾˜³ ¼diacetyllcystine]",85.92%,
"C[n+]1cccc(C(=O)O)c1 [ONC0003448, trigonellinehcl]",47.48%,
"CC(C)N[C@H]1CCn2c(=O)[nH]c3cccc(c32)[C@@H]1O [ONC0003872, zilpaterol]",87.84%,
"C[C@@]12CC[C@@H]3[C@@](CC[C@H]4[C@@]3(C)CCC[C@@]4(C)C(=O)O)(CC1=O)C2 [ONC0002858, isosteviol]",83.56%,
"O=C(O)CN(CCN(CC(=O)O)CC(=O)O)CCN(CC(=O)O)CC(=O)O [ONC0005602, pentetic acid]",,107.7%
"C#C[C@]1(O)CC[C@H]2[C@@H]3CCC4=CC(=NO)CC[C@@H]4[C@H]3CC[C@@]21CC (mixture of isomers) [ONC0000953, norgestimate metabolite norelgestromin]",67.65%,
"Nc1nc2c(ncn2[C@@H]2O[C@H](CO)[C@@H](O)[C@H]2O)c(=S)[nH]1 [ONC0004689, thioguanosine]",121.6%,
"Oc1ccc(-c2nc(-c3ccncc3)c(-c3ccc(F)cc3)[nH]2)cc1 [ONC0000026, sb202190]",54.44%,
"Cn1cnc(=N)c2nc[nH]c21 [ONC0004721, 3methyladenine 3ma]",115.8%,
"COC(=O)[C@H](CCCNC(=N)N)NS(=O)(=O)c1ccc(C)cc1 [ONC0004976, tame]",63.05%,
"Cc1c[nH]c(-c2cnc(NCCNc3ccc(C#N)cn3)nc2-c2ccc(Cl)cc2Cl)n1 [ONC0004531, chir99021 ct99021 hcl]",57.04%,
"C=CC1=C(C)c2cc3[nH]c(cc4nc(cc5[nH]c(cc1n2)c(C)c5CCC(=O)O)C(CCC(=O)OC)=C4C)[C@@]1(C)C3=CC=C(C(=O)OC)[C@H]1C(=O)OC [ONC0001491, verteporfin]",55.47%,
"Cc1cccc(C)c1NC(=O)CN1CCN(CCCC(c2ccc(F)cc2)c2ccc(F)cc2)CC1 [ONC0002360, lidoflazine]",112.8%,
"COc1cc(O)c2c(c1)C(=O)c1cc(C)cc(O)c1C2=O [ONC0004501, rheochrysidin physcione]",41.39%,
"O=C(NC1CCNCC1)[C@@H]1CC[C@@H]2CN1C(=O)N2OS(=O)(=O)O [ONC0001257, relebactam]",62.24%,
"COc1cc([S+](C)[O-])ccc1-c1nc2ncccc2[nH]1 (stereo not drawn) [ONC0002956, sulmazole]",88.35%,
"CCCCCCCNS(=O)(=O)c1cccc2c(Cl)cccc12 [ONC0003431, sc10]",68.77%,
"[2H]C([2H])([2H])C(O)(CCO[C@@H](C)[C@H]1CC[C@H]2/C(=C/C=C3/C[C@@H](O)C[C@H](O)C3=C)CCC[C@]12C)C([2H])([2H])[2H] [ONC0001868, maxacalcitol]",112.3%,
"N=C(N)c1ccc(-c2ccc(-c3ccc(C(=N)N)cc3)o2)cc1 [ONC0003070, furamidine]",108.4%,

Structure (SMILES),% viability,% viability (Madurella mycetomatis metabolic activity at 2µM (%))
"CC(=O)O[C@@H]1CC[C@@]2(C)C(CC[C@]3(C)C2C(=O)C=C2[C@@H]4[C@@H](C)[C@H](C)CC[C@]4(C)CC[C@]23C)[C@@]1(C)C(=O)O (stereo partly drawn) [ONC0003387, acetyl11ketobetaboswellicacid]",70.79%,
"C=CC1=C(C)c2cc3[nH]c(cc4nc(cc5[nH]c(cc1n2)c(C)c5CCC(=O)O)C(CCC(=O)O)=C4C)c(C)c3C=C [ONC0000685, protoporphyrin ix]",98.29%,
"CNCC(O)c1ccc(O)cc1 (stereo not drawn) [ONC0005413, oxedrine]",69.09%,
"CC1(C)OC2(C)C(O)CC1CC2O (stereo not drawn) [ONC0003817, epomediol]",42.26%,
"Cc1cccn2c(=O)c(/C=C(\C#N)c3nc4ccccc4s3)c(Oc3ccc(F)cc3)nc12 [ONC0003502, ccg63808]",42.44%,
"CC/C(=C(\c1ccc(O)cc1)c1ccc(OCCNC)cc1)c1ccccc1 [ONC0004522, endoxifen hcl]",48.7%,
"CC(C)NCC(O)c1ccc(N)c(C#N)c1 (stereo not drawn) [ONC0003014, cimaterol]",76.31%,
"C/C=C1\NC(=O)[C@H]2CSSCC/C=C/[C@H](CC(=O)N[C@H](C(C)C)C(=O)N2)OC(=O)[C@H](C(C)C)NC1=O [ONC0000722, romidepsin]",49.6%,
"CCN(CC)C(=O)N[C@H]1CC2c3cccc4[nH]cc(c34)CC2N(C)C1 (stereo partly drawn) [ONC0002019, terguride]",81.88%,
"O=C1c2ccccc2-n2c1nc1ccccc1c2=O [ONC0003517, tryptanthrin]",43.27%,
"O=C1c2ccccc2-c2c(NCCc3ccccc3)c(=O)[nH]c3cccc1c23 [ONC0001816, brd7389]",84.69%,
"C/C(=N\NC(=N)N)c1cc(NC(=O)CCCCCCCCC(=O)Nc2cc(/C(C)=N/NC(=N)N)cc(/C(C)=N/NC(=N)N)c2)cc(/C(C)=N/NC(=N)N)c1 [ONC0003851, semapimod]",78.92%,
"C=C[C@H]1C[N@@]2CC[C@H]1C[C@H]2[C@H](O)c1ccnc2ccc(OC)cc12 [ONC0003402, quinine]",78.04%,
"CS(=O)(=O)c1ccc(C2=C(c3ccccc3)C(=O)OC2)cc1 [ONC0001095, rofecoxib]",82.56%,
"CCCN1CCC[C@H](c2cccc(O)c2)C1 [ONC0002744, r33hydroxyphenylnpropylpiperidine hydrochloride]",58.06%,
"CNC(=O)c1ccc2cc([C@]3(O)CCn4cncc43)ccc2c1 [ONC0004670, tak700 orteronel]",115.9%,
"CC(=O)Nc1c(I)c(C(=O)O)c(I)c(N(C)C(C)=O)c1I [ONC0002767, metrizoic acid]",98.58%,
"CCCCOc1ccc(C(=O)Nc2ccc(F)cc2F)cc1 [ONC0005047, vu 0357121 vu 0357121 vu 0357121]",78.07%,
"CC12CCC(C(Br)C1=O)C2(C)C (stereo not drawn) [ONC0003727, 3bromocamphor]",127.8%,
"COc1cc(CC2NCCc3cc(O)c(O)cc32)cc(OC)c1OC (stereo not drawn) [ONC0002165, trimethoquinol]",66.75%,

Structure (SMILES),% viability,% viability (Madurella mycetomatis metabolic activity at 2µM (%))
"N=C(N)c1ccc(OCCCCCOc2ccc(C(=N)N)cc2)cc1 [ONC0003359, pentamidine isethionate]",71.33%,
"CC[C@@H](C(=O)O)C1CC[C@H](C)C([C@@H](C)[C@H](O)[C@H](C)C(=O)[C@H](CC)C2O[C@]3(C=C[C@@H](O)[C@]4(CC[C@@](C)(C5CC[C@](O)(CC)[C@H](C)O5)O4)O3)[C@H](C)C[C@@H]2C)O1 (stereo partly drawn) [ONC0004344, salinomycin procoxacin]",144.3%,
"C[C@@H]1[C@H](O)[C@@H](C)/C=C/C=C/CC/C=C/C=C/C=C/C=C/[C@H](O[C@@H]2O[C@H](C)[C@@H](O)[C@H](N)[C@@H]2O)C[C@@H]2O[C@](O)(C[C@@H](O)[C@H](O)CC[C@@H](O)C[C@@H](O)C[C@@H](O)CC(=O)O[C@H]1C)C[C@H](O)[C@H]2C(=O)O [ONC0002036, nystatin]",93.36%,
"CN1C(=O)C(Cc2c[nH]c3ccccc23)NC1=S (stereo not drawn) [ONC0003684, necrostatin1]",40.84%,
"CO[C@H]1/C=C/O[C@@]2(C)Oc3c(C)c(O)c4c(O)c(c(/C=N/N5CCN(C)CC5)c(O)c4c3C2=O)NC(=O)/C(C)=C\C=C\[C@H](C)[C@H](O)[C@@H](C)[C@@H](O)[C@@H](C)[C@H](OC(C)=O)[C@@H]1C [ONC0003357, rifampin]",107.5%,
"CCNC(=O)c1[nH]nc(-c2cc(Cl)c(O)cc2O)c1-c1ccc(OC)cc1 [ONC0005116, ver49009]",88.78%,
"O=C(Nc1cc(C(F)(F)F)cc(C(F)(F)F)c1)c1cnc(Cl)nc1C(F)(F)F [ONC0001396, sp100030]",126.3%,
"O=C(O)[C@@H](c1ccc(OCc2ccc3ccccc3n2)cc1)C1CCCC1 [ONC0005557, veliflapon]",76.74%,
"CC(=O)NC1=NN(C(C)=O)C(C)(c2ccccc2)S1 (stereo not drawn) [ONC0002658, k858]",49.67%,
"Cc1csc2c(N[C@@H](C)CN3CCN(S(=O)(=O)c4ccc(Cl)c(Cl)c4)CC3)ncnc12 [ONC0001129, lpa2 antagonist 1]",45.06%,
"N#CC(c1ccccc1)(c1ccccc1)c1ccccc1Cl [ONC0000177, tram39]",89.73%,
"C=CCN(C)CCCCCCOc1ccc(C(=O)c2ccc(Br)cc2)c(F)c1 [ONC0001825, ro 488071 fumarate]",29.93%,
"Clc1ccc(CCC(Cn2ccnc2)Sc2c(Cl)cccc2Cl)cc1 (stereo not drawn) [ONC0005620, butoconazole]",76.6%,
"CN(C)[C@@H]1C(=O)C(C(N)=O)C(=O)[C@@]2(O)C(=O)C3C(=O)c4c(O)cccc4[C@@](C)(O)[C@H]3C[C@@H]12 (stereo partly drawn) [ONC0000563, tetracycline hydrochloride]",113.1%,
"CN(C)c1ccc2c(c1)Sc1cc(N(C)C)ccc1N2.CS(=O)(=O)O [ONC0001830, leucomethylene blue mesylate]",74.38%,
"OC(Cn1cncn1)(Cn1cncn1)c1ccc(F)cc1F [ONC0005572, fluconazole]",73.77%,
"CCCC[C@H](NC(=O)[C@@H]1[C@@H]2[C@H](CN1C(=O)[C@@H](NC(=O)NC1(CS(=O)(=O)C(C)(C)C)CCCCC1)C(C)(C)C)C2(C)C)C(=O)C(=O)NC1CC1 [ONC0000734, narlaprevir]",68.03%,
"C[C@]12CCC(=O)C=C1CCC1C2C(=O)C[C@@]2(C)C1CC[C@]2(O)C(=O)CO (stereo partly drawn) [ONC0005338, cortisone]",64.83%,
"Oc1cccc(Nc2ccc(Nc3cccc(O)c3)nn2)c1 [ONC0002962, 363hydroxyphenylaminopyridazin3ylaminophenol]",67.52%,
"C[C@@H](O)[C@H]1C(=O)N2C(C(=O)[O-])=C([C@H]3CCCO3)S[C@H]12.C[C@@H](O)[C@H]1C(=O)N2C(C(=O)[O-])=C([C@H]3CCCO3)S[C@H]12.O.O.O.O.O.[Na+].[Na+] [ONC0000335, faropenem sodium hemipentahydrate]",95.52%,
